# Shown are actives, neighbours in structure and some others; about 28% of the full set was active somewhere.
# CD11b adhes inh – blocks human CD11b/CD18 adhesion to fibrinogen | K562 CD11b/CD18 adhesion to fibrinogen, ATPlite luminescence; Mn2+ added to activate the integrin | inhibition, % at 10 µM | 0.54% of 93,000 active;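 active = primary inhibition of 50% or more at 10 µM, then 40% or more on retest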
# CYP2C9 inh – blocks human cytochrome P450 2C9 | P11712 | CYP2C9 Supersomes, luciferin-H conversion, luminescence | inhibition, % at 5 µM | 20% of 96,000 active | AID 777;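 active = blocking of liver enzyme CYP2C9 beyond about 50% at 5 µM, limit read from the data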
# Target sequence (P11712 whole entry, looked up): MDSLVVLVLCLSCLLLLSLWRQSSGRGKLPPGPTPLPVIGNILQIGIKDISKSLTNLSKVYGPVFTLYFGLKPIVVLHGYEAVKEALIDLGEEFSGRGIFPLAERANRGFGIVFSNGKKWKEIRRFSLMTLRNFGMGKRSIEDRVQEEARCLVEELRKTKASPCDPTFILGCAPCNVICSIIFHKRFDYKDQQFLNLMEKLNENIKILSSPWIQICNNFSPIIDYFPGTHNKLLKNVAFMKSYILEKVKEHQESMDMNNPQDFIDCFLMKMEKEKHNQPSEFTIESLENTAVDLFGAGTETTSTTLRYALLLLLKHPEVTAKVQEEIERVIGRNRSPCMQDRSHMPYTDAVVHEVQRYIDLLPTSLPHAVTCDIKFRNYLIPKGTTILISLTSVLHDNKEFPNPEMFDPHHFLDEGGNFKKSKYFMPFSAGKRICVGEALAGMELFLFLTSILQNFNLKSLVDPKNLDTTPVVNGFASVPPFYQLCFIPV
# CYP2C19 inh – blocks human cytochrome P450 2C19; P33261; CYP2C19 Supersomes, luciferin-H EGE luminescence, 30 min; inhibition, % at 5 µM; 21% of 96,000 active;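 active = CYP2C19 inhibition above a set limit at 5 µM in the primary screen, cut at about 50% in these data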;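 note: plate controls were negative control wells for no effect and 2.5 mM tranylcypromine positive control for full effect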
# CD11b adhes enh – enhancers of human CD11b/CD18 binding to fibrinogen. K562 CD11b/CD18 adhesion to fibrinogen, ATPlite luminescence. activation, % at 10 µM. 0.07% of 93,000 active. AID 1499;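 active = 10 µM primary screen giving 50% or more activity, confirmed by 40% or more on retest at that dose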
# CYP2C19 act – increases human CYP2C19 enzyme activity; P33261; 96,000 tested, under 10 active; recombinant CYP2C19, luciferin-H EGE luminescence; hits give high values; 0 = fully inhibited enzyme, 1 = untreated enzyme; activation factor at 5 µM;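 active = activation factor of at least 2 at 5 µM in the primary screen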;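 note: 0 = wells with 2.5 mM tranylcypromine and 1 = vehicle-only wells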
# CYP2C9 act – activators of human CYP2C9; P11712; recombinant CYP2C9, luciferin-H conversion, luminescence; hits give high values; factor 1 = untreated enzyme, 0 = blocked; activation factor at 5 µM; 1.4% of 96,000 active;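 active = activation factor of 2 or more for CYP2C9 at a 5 µM dose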;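 note: 0 = sulfaphenazole-blocked wells and 1 = vehicle-only wells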
# Numbers without * were called inactive; nt = no result given.
SMILES,CD11b adhes inh,CYP2C9 inh,CYP2C19 inh,CD11b adhes enh,CYP2C19 act,CYP2C9 act
CN1CCN(c2ccc([N+](=O)[O-])cc2C(=O)c2ccc(Cl)cc2)CC1,-4,14,58*,-6,0.4,0.9
O=C(CSC1=NC(=O)C(Cc2ccccc2)C(=O)N1)NC1CCCCC1 (stereo not drawn),0,25,30,-1,0.7,0.8
Cc1csc(Sc2nc3c(c(=O)[nH]c(=O)n3C)n2CCCc2ccccc2)n1,-8,8,-3,-7,1,0.9
CCOC(=O)C1CCN(C(=O)/C=C/c2ccccc2OC)CC1,-2,-163,51*,-4,0.5,2.6*
COC(=O)c1ccc(NC(=S)NCCc2ccccc2C)cc1,19,nt,nt,-1,nt,nt
CCOC(=O)c1cc(-c2ccccc2)sc1NC(=O)CCN1C(=O)c2ccccc2C1=O,1,nt,nt,2,nt,nt
CCOc1ccccc1CN1CCN(S(=O)(=O)CC)CC1,-6,9,38,-4,0.6,0.9
Cc1ccc(Nc2c3c(nc4ncnn24)CC(C)CC3)cc1 (stereo not drawn),8,23,22,-3,0.8,0.8
O=C(Cc1coc2cc3c(cc12)CCC3)OCc1cc(=O)n2c(n1)sc1ccccc12,-7,28,3,60,1,0.7
O=C(COc1ccc(S(=O)(=O)N2CCCCC2)cc1)NCc1cccnc1,-28,60*,26,-2,0.7,0.4
CCCN1C(=O)/C(=C/c2ccco2)SC1=Nc1ccc(OC)cc1,4,28,10,5,0.9,0.7
COC(=O)c1ccc(CSc2nc3ccccc3[nH]2)o1,nt,36,81*,nt,0.2,0.6
COc1ccc(C2C(C(=O)N3CCN(c4ccccc4)CC3)c3ccccc3C(=O)N2C)cc1OC (stereo not drawn),-4,73*,35,0,0.7,0.3
Cc1nn(Cc2ccccc2Cl)c(C)c1NC(=O)C1C2CCC(O2)C1C(=O)O (stereo not drawn),16,27,94*,0,0.1,0.7
CCc1nc(NCCN)c(C#N)c2c1CSC(C)(C)C2,-3,35,14,1,0.9,0.6
CC(C(=O)NC(=O)NC1CCCCC1)N1CCN(C(c2ccccc2)c2ccccc2)CC1 (stereo not drawn),2,84*,26,-1,0.7,0.2
CCOc1cc(C)nc(N2CCCC(C(=O)NCc3ccccc3F)C2)n1 (stereo not drawn),25,-20,58*,-6,0.4,1.2
Cc1cc(C(F)F)n2ncc(C(=O)NCCc3ccc(Cl)cc3)c2n1,19,39,85*,-3,0.2,0.6
CC1CCCCN1c1nc(-c2ccncc2)nc2ccccc12 (stereo not drawn),-4,78*,91*,3,0.1,0.2
Cc1cc(N2CCN(c3ccccc3)CC2)nc(-c2ccccc2O)n1,20,7,4,-1,1,0.9
CC1(c2ccc(Cl)cc2Cl)OCC(Cn2ccnc2)O1 (stereo not drawn),2,83*,99*,-3,0,0.2
CC(NC(=O)C1CCCN1S(=O)(=O)c1cccc2cccnc12)c1ccccc1 (stereo not drawn),-2,-85,36,1,0.6,1.8
O=C(NNC1=C(C(=O)C(F)(F)F)CCC1)c1ccccc1Cl,1,96*,-10,2,1.1,0
Cc1cc(C(=O)Cn2nnc3ccccc3c2=O)c(C)n1-c1ccccc1F,66,4,52*,-9,0.5,1
Cc1ccccc1-n1nc2c(c1NC(=O)COc1ccc(Cl)cc1)CS(=O)C2 (stereo not drawn),7,22,100*,-1,0,0.8
SMILES,CD11b adhes inh,CYP2C9 inh,CYP2C19 inh,CD11b adhes enh,CYP2C19 act,CYP2C9 act
Cc1cccc(-c2nnc3n2N=C(c2ccccc2Br)CS3)c1,-12,52*,85*,-2,0.2,0.5
CCOC(=O)C1=C(O)C(Nc2nccs2)(C(F)(F)F)N=C1C (stereo not drawn),nt,-14,16,nt,0.8,1.1
O=C(NCC1CCCO1)c1ccccc1-c1nc(-c2ccc(Cl)cc2)no1 (stereo not drawn),-32,19,10,-4,0.9,0.8
CN(C)S(=O)(=O)CC12CCC(CC1=O)C2(C)C (stereo not drawn),5,-8,23,-3,0.8,1.1
O=C(CCSCCc1ccccn1)Nc1ccc(Cl)cn1,3,24,24,-9,0.8,0.8
Cc1nc2ccc(S(=O)(=O)c3ccc4nc(C)[nH]c4c3)cc2[nH]1,nt,17,22,nt,0.8,0.8
Cc1ccc(N2C(=O)CC(Nc3ccccc3)C2=O)cc1 (stereo not drawn),-5,9,53*,-2,0.5,0.9
Cc1ccc(SCC(=O)N(Cc2nc(-c3ccccc3)no2)C(C)C)cc1,36,79*,77*,-1,0.2,0.2
CC(=O)NC(CCS(C)(=O)=O)C(=O)Nc1ccccc1Cl (stereo not drawn),-2,10,11,-1,0.9,0.9
CCN(C(=O)c1ccc(S(C)(=O)=O)cc1)C12CC3CC(CC(C3)C1)C2,1,nt,nt,8,nt,nt
COc1cccc(-c2ccc(C#N)c(OC(=O)c3c(Cl)cccc3Cl)n2)c1,16,51*,12,-6,0.9,0.5
O=C1CSC(c2c(F)cccc2Cl)N1c1cccc(F)c1 (stereo not drawn),nt,-107,20,nt,0.8,2.1*
C/C(Cl)=C\Cn1c(Nc2ccc(C)cc2)nc2c1c(=O)n(C)c(=O)n2C,-15,7,4,0,1,0.9
O=C(NNC(=O)C1CC1c1ccccc1)c1cccc([N+](=O)[O-])c1 (stereo not drawn),-16,nt,nt,4,nt,nt
Cc1cc(C(=O)NCc2ccc(C(=O)O)o2)c(C)o1,2,5,0,-2,1,1
O=C(NCc1ccco1)c1n[nH]c(=O)c2ccccc12,-5,11,4,-1,1,0.9
Nc1nc(NC(=O)c2cccnc2)nn1-c1ccccc1,6,3,13,0,0.9,1
CCOC(=O)c1csc(NC(=O)CSc2nnnn2-c2ccc(OCC)cc2)n1,-4,-14,-4,-3,1,1.1
O=C(Nc1nc(-c2ccc(S(=O)(=O)N3CCCC3)cc2)cs1)c1cccs1,53,62*,33,0,0.7,0.4
CCN(CC)S(=O)(=O)c1ccc(NC(=O)C2COc3ccccc3O2)cc1 (stereo not drawn),-1,72*,23,-3,0.8,0.3
CCOc1ccc(CCNS(=O)(=O)c2cccc3nsnc23)cc1OCC,-20,57*,86*,2,0.1,0.4
CC(C)C(CO)NC(=O)CC(=O)NC(CO)C(C)C (stereo not drawn),-15,7,0,-7,1,0.9
O=S1(=O)CCN(Cc2ccc(Cl)cc2)CC1,5,-5,32,-4,0.7,1.1
Cc1c(N(C(=O)Nc2ccccc2)C2=NCC(C)S2)c(=O)n(-c2ccccc2)n1C (stereo not drawn),-3,74*,32,-3,0.7,0.3
COc1ccc2nc(NC(=O)CN3CCOCC3)sc2c1,0,26,-3,-1,1,0.7
CCN(C(=O)c1ccc2c(OC)n(CC)nc2c1)c1ccc(OC)cc1,nt,6,6,nt,0.9,0.9

# Source: PubChem BioAssay (Sanford-Burnham Center for Chemical Genomics)
